High-throughput results from PubChem BioAssay.
This is a sample that favours compounds with a hit; in the whole collection about 8.6% have one here.
LASV entry inh = qHTS for Inhibitors of binding or entry into cells for Lassa Virus; 18,000 tested, 4.1% active; Potency, µM (titrated, usually from 49.2 µM), for the others: at the top dose activity change, negative = inhibition, actives largely listed as inhibitors; Lassa virus pseudotyped entry inhibition, cell-based qHTS
MARV entry inh = qHTS for Inhibitors of binding or entry into cells for Marburg Virus; Marburg virus pseudotype entry/binding inhibition, cell-based; Potency, µM (top dose mostly 49.2 µM), inactives show at the highest dose activity change, negative = inhibition, most hits filed as inhibitors; 18,000 tested, 6.5% active
* = called active by the depositor; ! = not active in a repeat; [ ] = dose if it differs, or a comment. The call rests on the fitted dose curve; tested in HEK293 cells. On the % scale 0 is the no-effect control and ±100 the full control effect; potency means the concentration at half of the fitted maximal effect.

For C[C@@H]1C[C@H]2[C@@H](Cc3ccccc3)C(=O)N3[C@@H](C[C@@H](C)[C@@H]3c3ccccc3)[C@@H](Cc3ccccc3)C(=O)N2[C@H]1c1ccccc1 the results were LASV entry inh -15%[8.59 µM] and MARV entry inh inconclusive.
COc1ccccc1N1CCNCC1 was read as LASV entry inh 1% and MARV entry inh -8%.
COc1ccc(O[C@H]2C=C[C@@H](c3ccccc3)O[C@H]2COC(=O)CCC(C)=NO[C@H](C)c2cn([C@H](CO)Cc3ccccc3)nn2)cc1 was read as LASV entry inh -11%[8.59 µM] and MARV entry inh -9%[8.59 µM].
Screening CN(c1ccc(NC(=O)NCCN2CCOCC2)cc1)c1ccnc(Nc2ccc(CS(C)(=O)=O)cc2)n1 returned LASV entry inh 72% and MARV entry inh -13%.
COC(=O)C1=C(C(=O)OC)[C@@H]2N(Cc3ccccc3)c3ccccc3[C@@]23C[C@@H](CO)N=C3N1 was read as LASV entry inh -10%[8.59 µM] and MARV entry inh -1%[8.59 µM].
For CCCCCCCCCCCCCCCCn1cc[n+](Cc2ccccc2)c1C the results were LASV entry inh 11µM* and MARV entry inh 7.1µM*.
Screening CC(C)CCOC(=O)c1ccc(N(C)C)cc1 returned LASV entry inh 8% and MARV entry inh 8%.
Screening NC(N)=NCC1COC2(CCCCC2)O1 (stereo not drawn) returned LASV entry inh -1%[17.8 µM] and MARV entry inh -5%[17.8 µM].
`CC#C[C@H](C)[C@@H](OCOC)[C@H](C[C@H](C)Cc1cc(Br)cc(OCc2ccccc2)c1OC)OC` gave LASV entry inh -3%[8.59 µM] and MARV entry inh -10%[8.59 µM].
COc1cc(OC)c2c(-c3ccccc3)cc(=O)oc2c1C(CCN1CCOCC1)c1ccc2c(c1)OCO2 (stereo not drawn) was read as LASV entry inh inconclusive and MARV entry inh 10µM*.
`C=CC[C@@H]1C=C[C@H](ON=C[C@@H](C)[C@H](OCc2ccccc2)C(C)C)[C@H](CO)O1` gave MARV entry inh -10%[8.59 µM].
CC[N+](CC)(CCCNC1=CC(=O)C(NCCC[N+](CC)(CC)Cc2ccccc2)=CC1=O)Cc1ccccc1 was read as LASV entry inh -1% and MARV entry inh 1%.
Screening COC(=O)C[C@](O)(CCCC(C)(C)O)C(=O)O[C@@H]1C(OC)=CC23CCCN2CCc2cc4c(cc2[C@H]13)OCO4 (stereo partly drawn) returned LASV entry inh 22µM* and MARV entry inh inconclusive.
COc1cc(OC)c2ccc(=O)oc2c1C(CCN1CCOCC1)c1ccc2c(c1)OCO2 (stereo not drawn) was read as LASV entry inh -26% and MARV entry inh inconclusive.
`CCCCC[C@@H](O)C1C(=O)OC(C)[C@H](O)/C=C/C=C/C=C/C=C/C=C(\C)C(O)C(O)C(O)C[C@H](O)C[C@H](O)C[C@H](O)C[C@H](O)C[C@@H]1O` (stereo partly drawn) gave LASV entry inh -5% and MARV entry inh 16µM*!.
For CCCC=Cc1ccc(CN2C(C)C(=O)N(Cc3cn(Cc4ccco4)nn3)CCS2(=O)=O)cc1 (stereo not drawn) the results were LASV entry inh -2% and MARV entry inh inconclusive.
Screening CC(C)C[C@H]1COc2c(Cl)cccc2S(=O)(=O)N1Cc1ccc(Cl)cc1 returned LASV entry inh inconclusive and MARV entry inh -23%.
CO[C@@H]1c2ccccc2[C@H]2C(C(=O)O)c3c(n(C)c4ccccc34)[C@H]2[C@H]1C (stereo partly drawn) was read as LASV entry inh -22%[8.59 µM] and MARV entry inh 29%[8.59 µM].
For Nc1ncn([C@@H]2O[C@H](CO)[C@@H](O)[C@H]2O)c(=O)n1 the results were LASV entry inh 6.3µM* and MARV entry inh inconclusive.
For COc1cc(N2CCN(C(C)C)CC2)ccc1Nc1nc(Nc2cccc(F)c2C(=O)O)c2cc[nH]c2n1 the results were LASV entry inh -4% and MARV entry inh -21%.
For COC(=O)N[C@@H](c1ccco1)C(C(C)=O)C(=O)OC (stereo partly drawn) the results were LASV entry inh 6%[8.59 µM] and MARV entry inh -27%[8.59 µM].
Screening COC(=O)C1=C(C)NC(C)=C(C(=O)OC(C)(C)CN(C)CCC(c2ccccc2)c2ccccc2)C1c1cccc([N+](=O)[O-])c1 (stereo not drawn) returned LASV entry inh 13µM* and MARV entry inh inconclusive.
`C#CCNC(=O)[C@H]1C=C(OC)C(=O)C[C@H]2c3ccccc3C[C@]12C` gave LASV entry inh 1%[8.59 µM] and MARV entry inh 8%[8.59 µM].
`CC(C)=CCC12CC3[C@@H](O)C(C(=O)c4ccccc4)(C1=O)C(=O)C(CC=C(C)C)(C2=O)C3(C)C` (stereo partly drawn) gave MARV entry inh -26%[8.59 µM].
